In PubChem BioAssay (EPA / NIEHS):
Activity calls are given as the source filed them. The calls were made as follows: active = hit-call score of the fitted dose curve at least 0.9, where 1 is the maximum; inactive = score below 0.9.

How the values were obtained:
Details in all cases: mRNA level, 48 h; actives raise or lower the signal
[1] = read-out: adenosine kinase (ADK) gene, ADK (gene 132); test: LTEA_HepaRG_ADK: Life Technologies and Expression Analysis (LTEA) Assay for adenosine kinase (ADK) gene using HepaRG (AID 2283471)
Procedure, shortened: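 HepaRG (human liver), 48 h chemical exposure, 8-pt half-log series, top 100 uM, 0.5% DMSO vehicle. Readout: ADK mRNA by qRT-PCR vs housekeeping genes; bidirectional curve fit relative to DMSO baseline.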

[2] = read-out: BCL2L11 (gene 10018); test: LTEA_HepaRG_BCL2L11: Life Technologies and Expression Analysis (LTEA) Assay for Bcl-2 (BCL2L11) gene using HepaRG (AID 2283473)
Procedure, shortened: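 Read-out is BCL2L11 transcript level by qRT-PCR, normalized to three housekeeping genes and fitted bidirectionally against 0.5% DMSO vehicle. HepaRG cells received chemicals for 48 h in serum-free induction medium, 100 uM down in half-log dilutions.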

[3] = read-out: Apolipoprotein A-V (APOA5) gene, APOA5 (gene 116519); test: LTEA_HepaRG_APOA5: Life Technologies and Expression Analysis (LTEA) Assay for Apolipoprotein A-V (APOA5) gene using HepaRG (AID 2283474)
Procedure, shortened: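 Readout is APOA5 transcript level by qRT-PCR on Fluidigm dynamic arrays, normalized to three housekeeping genes. HepaRG cultures received chemicals for 48 h at up to 100 uM (half-log steps, 0.5% DMSO), with gain or loss scored relative to DMSO.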

[4] = read-out: Apoptosis regulator Bcl-2 (Homo sapiens) (UniProt P10415); test: LTEA_HepaRG_BCL2: Life Technologies and Expression Analysis (LTEA) Assay for Bcl-2 gene using HepaRG (AID 2283475)
Procedure, shortened: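 Each chemical was tested in duplicate on HepaRG cultures held in serum-free induction medium for 48 h, highest concentration 100 uM with half-log dilutions. Transcript levels came from multiplexed qRT-PCR, normalised to housekeeping genes; activity was scored in either direction relative to DMSO.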

[5] = read-out: Bcl-2 (BID) gene, BID (gene 637); test: LTEA_HepaRG_BID: Life Technologies and Expression Analysis (LTEA) Assay for Bcl-2 (BID) gene using HepaRG (AID 2283476)
Procedure, shortened: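 Assay used HepaRG hepatic cells treated 48 h in serum-free medium with half-log dilutions from 100 uM. Endpoint: BID mRNA, qRT-PCR, normalized to ACTB/GAPDH/POLR2A.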

[6] = read-out: Caspase-3 (Homo sapiens) (UniProt P42574); test: LTEA_HepaRG_CASP3: Life Technologies and Expression Analysis (LTEA) Assay for cysteine-aspartic acid protease (CASP3) using HepaRG (AID 2283477)
Procedure, shortened: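 Read-out is CASP3 mRNA level by TaqMan qRT-PCR in human HepaRG cells after 48 h chemical exposure. Eight half-log concentrations topping at 100 uM were tested in 0.5% DMSO; gain or loss was fitted relative to DMSO.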

[7] = read-out: Cytochrome P450 (CYP24A1), CYP24A1 (gene 1591); test: LTEA_HepaRG_CYP24A1: Life Technologies and Expression Analysis (LTEA) Assay for Cytochrome P450 (CYP24A1) using HepaRG (AID 2283478)
Procedure, shortened: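 HepaRG, 48 h chemical exposure, 8-pt half-log CRC from 100 uM, 0.5% DMSO vehicle, duplicates. Endpoint: CYP24A1 mRNA by Fluidigm TaqMan qRT-PCR, normalized ACTB/GAPDH/POLR2A; gain/loss fit vs DMSO.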

[8] = read-out: Cytochrome P450 (CYP1A2), CYP1A2 (gene 1544); test: LTEA_HepaRG_CYP1A2: Life Technologies and Expression Analysis (LTEA) Assay for Cytochrome P450 (CYP1A2) using HepaRG (AID 2283479)
Procedure, shortened: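 CYP1A2 transcript induction or loss, quantified by Fluidigm qRT-PCR against three housekeeping genes, was fitted bidirectionally against 0.5% DMSO controls. Human HepaRG cells received eight half-log concentrations from 100 uM over 48 h.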

[9] = read-out: cysteine-aspartic acid protease (CASP8), CASP8 (gene 841); test: LTEA_HepaRG_CASP8: Life Technologies and Expression Analysis (LTEA) Assay for cysteine-aspartic acid protease (CASP8) using HepaRG (AID 2283480)
Procedure, shortened: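 CASP8 transcript measured by TaqMan qRT-PCR with ACTB/GAPDH/POLR2A normalization, after 48 h chemical exposure of HepaRG cells in serum-free induction medium. Eight concentrations, top 100 uM, half-log steps, 0.5% DMSO vehicle; fits in both directions versus DMSO.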

[10] = read-out: Cytochrome P450 (CYP2B6), CYP2B6 (gene 1555); test: LTEA_HepaRG_CYP2B6: Life Technologies and Expression Analysis (LTEA) Assay for Cytochrome P450 (CYP2B6) using HepaRG (AID 2283481)
Procedure, shortened: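 HepaRG cells plated 48 h, switched to serum-free induction medium, then dosed 48 h (8 points, half-log from 100 uM, 0.5% DMSO). RNA isolated; CYP2B6 expression measured by qRT-PCR; gain or loss fitted relative to DMSO.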

[11] = read-out: Cytochrome P450 2C19 (Homo sapiens) (UniProt P33261); test: LTEA_HepaRG_CYP2C19: Life Technologies and Expression Analysis (LTEA) Assay for CYP2C19 using HepaRG (AID 2283482)
Procedure, shortened: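 Transcript levels of CYP2C19 were quantified by qRT-PCR after HepaRG cells were treated for 48 hours with test chemicals up to 100 uM (eight half-log concentrations, 0.5% DMSO vehicle). Gain or loss of signal was fitted relative to DMSO.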

[12] = read-out: CYP2C8 (gene 1558); test: LTEA_HepaRG_CYP2C8: Life Technologies and Expression Analysis (LTEA) Assay for CYP2C8 using HepaRG (AID 2283483)
Procedure, shortened: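 CYP2C8 expression measured by TaqMan qRT-PCR and normalized to three housekeeping genes. HepaRG cultures were treated for 48 h with an eight-point half-log series topping at 100 uM, vehicle 0.5% DMSO, duplicates; fitted both directions against DMSO.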

[13] = read-out: CYP2C9 (gene 1559); test: LTEA_HepaRG_CYP2C9: Life Technologies and Expression Analysis (LTEA) Assay for CYP2C9 using HepaRG (AID 2283484)
Procedure, shortened: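 CYP2C9 transcript level, quantified by TaqMan qRT-PCR against three housekeeping genes, was fitted bidirectionally relative to 0.5% DMSO. HepaRG cultures were treated 48 h, in duplicate, at eight half-log concentrations topping at 100 uM.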

[14] = read-out: CYP2E1 (gene 1571); test: LTEA_HepaRG_CYP2E1: Life Technologies and Expression Analysis (LTEA) Assay for CYP2E1 using HepaRG (AID 2283485)
Procedure, shortened: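 Assay uses 48 h exposure of HepaRG hepatic cells, eight concentrations to 100 uM. Expression of CYP2E1 is quantified by TaqMan qRT-PCR with ACTB, GAPDH and POLR2A normalization; curves fitted in both directions relative to vehicle.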

[15] = read-out: CYP4A11 (gene 1579); test: LTEA_HepaRG_CYP4A11: Life Technologies and Expression Analysis (LTEA) Assay for CYP4A11 using HepaRG (AID 2283486)
Procedure, shortened: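 HepaRG, 48 h chem exposure, 8 conc (100 uM top, half-log), 0.5% DMSO vehicle; qRT-PCR readout, housekeeping-gene normalized; bidirectional curve fit vs DMSO baseline.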

[16] = read-out: Cytochrome P450 3A4 (Homo sapiens) (UniProt P08684); test: LTEA_HepaRG_CYP3A4: Life Technologies and Expression Analysis (LTEA) Assay for CYP3A4 using HepaRG (AID 2283487)
Procedure, shortened: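 CYP3A4 transcript measured by TaqMan qRT-PCR and normalized to three housekeeping genes after 48 h chemical exposure of human HepaRG cells. Top concentration 100 uM, half-log steps, 0.5% DMSO vehicle; gain or loss fitted against DMSO baseline.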

[17] = read-out: DNA damage-inducible transcript 3 (DDIT3), DDIT3 (gene 1649); test: LTEA_HepaRG_DDIT3: Life Technologies and Expression Analysis (LTEA) Assay for DNA damage-inducible transcript 3 (DDIT3) using HepaRG (AID 2283488)
Procedure, shortened: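 Eight-point concentration-response (100 uM highest, half-log dilutions) in HepaRG, 48 h, duplicate wells. Endpoint: qRT-PCR mRNA, normalized (ACTB, GAPDH, POLR2A), bidirectional fitting with DMSO as baseline.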

[18] = read-out: Pro-epidermal growth factor (Homo sapiens) (UniProt P01133); test: LTEA_HepaRG_EGF: Life Technologies and Expression Analysis (LTEA) Assay for Epidermal growth factor (EGF) using HepaRG (AID 2283489)
Procedure, shortened: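 HepaRG, 48 h dosing, 100 uM top, half-log x8, 0.5% DMSO. Readout: TaqMan qRT-PCR (Fluidigm array), housekeeping-normalized. Gain or loss of signal fit vs DMSO.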

[19] = read-out: Early growth response protein 1 (EGR1) transcription factor, EGR1 (gene 1958); test: LTEA_HepaRG_EGR1: Life Technologies and Expression Analysis (LTEA) Assay for Early growth response protein 1 (EGR1) transcription factor using HepaRG (AID 2283490)
Procedure, shortened: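 EGR1 transcript levels quantified by qRT-PCR (Fluidigm arrays) against three housekeeping genes after 48 h chemical exposure of HepaRG cells. Eight-point half-log series topping at 100 uM, 0.5% DMSO vehicle, analyzed for gain or loss.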

Measured: AC50

Apoptosis regulator Bcl-2 (Homo sapiens), sequence (P10415 whole entry, looked up): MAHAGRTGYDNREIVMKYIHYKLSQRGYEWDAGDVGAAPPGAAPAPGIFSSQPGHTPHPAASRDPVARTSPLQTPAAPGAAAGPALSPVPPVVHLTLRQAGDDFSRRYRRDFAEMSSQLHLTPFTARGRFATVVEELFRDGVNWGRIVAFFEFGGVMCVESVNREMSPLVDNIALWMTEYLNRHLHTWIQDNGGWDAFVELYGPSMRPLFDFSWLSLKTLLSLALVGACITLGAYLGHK
Caspase-3 (Homo sapiens), sequence (P42574 whole entry, looked up): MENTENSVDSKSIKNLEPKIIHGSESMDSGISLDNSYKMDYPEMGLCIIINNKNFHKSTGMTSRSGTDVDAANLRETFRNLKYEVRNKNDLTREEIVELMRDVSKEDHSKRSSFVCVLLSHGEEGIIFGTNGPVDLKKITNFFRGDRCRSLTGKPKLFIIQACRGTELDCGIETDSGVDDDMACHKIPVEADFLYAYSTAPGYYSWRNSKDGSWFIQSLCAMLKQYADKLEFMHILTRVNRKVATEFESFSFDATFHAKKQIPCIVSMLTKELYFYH
Cytochrome P450 3A4 (Homo sapiens), sequence (P08684 whole entry, looked up): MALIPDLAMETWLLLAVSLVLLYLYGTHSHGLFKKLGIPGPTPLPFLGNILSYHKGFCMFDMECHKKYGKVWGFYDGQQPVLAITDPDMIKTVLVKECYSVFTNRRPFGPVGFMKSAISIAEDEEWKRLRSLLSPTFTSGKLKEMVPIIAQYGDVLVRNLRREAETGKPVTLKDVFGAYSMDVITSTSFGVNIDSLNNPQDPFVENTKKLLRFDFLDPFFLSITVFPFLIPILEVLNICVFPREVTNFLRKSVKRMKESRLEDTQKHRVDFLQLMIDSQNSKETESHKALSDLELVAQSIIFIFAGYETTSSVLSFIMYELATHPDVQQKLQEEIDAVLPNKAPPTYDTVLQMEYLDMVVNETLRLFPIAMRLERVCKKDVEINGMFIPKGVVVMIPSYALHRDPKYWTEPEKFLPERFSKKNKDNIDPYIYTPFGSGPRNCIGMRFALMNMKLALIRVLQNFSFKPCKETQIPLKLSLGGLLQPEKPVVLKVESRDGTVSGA
Cytochrome P450 2C19 (Homo sapiens), sequence (P33261 whole entry, looked up): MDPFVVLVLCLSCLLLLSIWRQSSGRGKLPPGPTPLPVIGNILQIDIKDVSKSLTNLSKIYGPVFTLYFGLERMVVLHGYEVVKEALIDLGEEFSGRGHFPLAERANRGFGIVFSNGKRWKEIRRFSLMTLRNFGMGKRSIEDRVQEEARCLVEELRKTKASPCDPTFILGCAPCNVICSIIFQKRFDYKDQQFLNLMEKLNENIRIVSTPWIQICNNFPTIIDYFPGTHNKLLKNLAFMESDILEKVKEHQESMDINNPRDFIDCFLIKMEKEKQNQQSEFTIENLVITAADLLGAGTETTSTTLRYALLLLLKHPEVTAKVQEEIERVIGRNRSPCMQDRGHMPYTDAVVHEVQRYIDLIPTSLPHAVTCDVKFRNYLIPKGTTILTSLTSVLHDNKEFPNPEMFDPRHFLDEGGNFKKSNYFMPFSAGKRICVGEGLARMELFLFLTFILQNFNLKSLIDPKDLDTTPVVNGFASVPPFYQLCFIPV

NCc1cccc(C2CCN(C(=O)c3ccc(C#Cc4ccccc4F)o3)CC2)c1
active: [2] 83.1 µM | [3] 80.5 µM | [5] 79.9 µM | [8] 90 µM | [9] 78 µM | [10] 83 µM | [11] 89.3 µM | [12] 94 µM | [13] 91.7 µM | [14] 79.3 µM | [15] 82.4 µM | [16] 75.2 µM | [17] 75.4 µM
inactive: [1] | [4] | [6] | [7] | [18] | [19]

CN(C)C(=O)C1(N2CCCCC2)CCN(CC[C@@]2(c3ccc(Cl)c(Cl)c3)CN(C(=O)c3ccccc3)CCO2)CC1
inactive: [1] | [3] | [5] | [6] | [7] | [9]
active: [2] 86.8 µM | [4] 22.6 µM | [8] 24.2 µM | [10] 27.8 µM | [12] 28 µM | [13] 21.9 µM | [14] 8.56 µM | [15] 14.9 µM | [16] 25.7 µM | [17] 17.5 µM | [18] 25.3 µM | [19] 53.1 µM

CO[C@H]1/C=C/O[C@@]2(C)Oc3c(C)c(O)c4c(O)c(c(/C=N/N5CCN(C)CC5)c(O)c4c3C2=O)NC(=O)/C(C)=C\C=C\[C@H](C)[C@H](O)[C@@H](C)[C@@H](O)[C@@H](C)[C@H](OC(C)=O)[C@@H]1C
active: [8] 0.563 µM | [10] 0.359 µM | [12] 0.232 µM | [14] 1.06 µM | [15] 0.593 µM
not listed: [11] | [13] | [16]
inactive: all other assays above

COc1ccc2cc(S(=O)(=O)N[C@H](CC(=O)N[C@H](Cc3ccc(CN4[C@H](C)CCC[C@@H]4C)cc3)C(=O)N(C)C(C)C)c3ccc4c(c3)OCO4)ccc2c1
inactive: [3] | [4] | [7] | [12] | [18]
active: [1] 13.3 µM | [2] 84.9 µM | [5] 21.6 µM | [6] 19.4 µM | [8] 7.93 µM | [9] 25.1 µM | [10] 11.5 µM | [13] 11.9 µM | [14] 29.7 µM | [15] 20.7 µM | [16] 24 µM | [17] 20.4 µM | [19] 33.3 µM
